This is a sample that favours compounds with a hit; in the whole collection about 3.4% have one here.
AmpC detergent: blocks E. coli AmpC beta-lactamase in detergent assay; P00811; AmpC hydrolysis of nitrocefin, absorbance 480 nm, 0.01% Triton; Potency, µM (series often up to 114 µM), without a hit: at the top dose activity change, negative = inhibition, most hits filed as inhibitors; 370,000 compounds, 0.041% hits;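 further: 0% = no-compound wells and -100% = no-enzyme wells; nearly all actives have a fitted effect of over 25% in size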
Target sequence (P00811 whole entry, looked up): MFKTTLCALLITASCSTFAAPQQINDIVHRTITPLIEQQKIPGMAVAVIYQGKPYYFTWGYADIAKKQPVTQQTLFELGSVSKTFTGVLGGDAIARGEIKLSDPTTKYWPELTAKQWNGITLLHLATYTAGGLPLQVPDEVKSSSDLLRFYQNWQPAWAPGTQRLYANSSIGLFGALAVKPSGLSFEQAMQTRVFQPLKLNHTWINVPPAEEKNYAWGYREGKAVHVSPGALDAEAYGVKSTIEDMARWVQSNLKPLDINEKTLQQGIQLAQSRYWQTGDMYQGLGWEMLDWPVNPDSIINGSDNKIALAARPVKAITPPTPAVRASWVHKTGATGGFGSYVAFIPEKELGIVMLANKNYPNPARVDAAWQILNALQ
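AmpC (5.3 nM in the dispensed reagent) in 20 mM phosphate pH 7.0 with 0.01% (detergent screen) or 0.0001% Triton X-100 was preincubated with compounds for 15 min at room temperature. Nitrocefin was then added from an 800 uM solution, and hydrolysis was followed at 480 nm.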
AmpC no deterg: AmpC beta-lactamase inhibition without detergent. P00811. AmpC nitrocefin hydrolysis, absorbance 480 nm, 0.0001% Triton. Potency, µM (top dose mostly 57.1 µM), without a hit: at the top dose activity change, negative = inhibition, usual class: inhibitors. 330,000 compounds, 0.52% hits. AID 485341;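 further: plate controls were no compound for no effect and no enzyme for full effect; nearly all actives have a fitted effect of over 20% in size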
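AmpC (5.3 nM in the dispensed reagent) in 20 mM phosphate pH 7.0 with 0.01% (detergent screen) or 0.0001% Triton X-100 was preincubated with compounds for 15 min at room temperature. Nitrocefin was then added from an 800 uM solution, and hydrolysis was followed at 480 nm.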
RE007 growth inh: less growth of the S. pombe RE007 Vpr strain; Potency, µM (titrated, usually from 92.2 µM), for the others: at the top dose activity change, negative = less growth, actives largely listed as inhibitors; S. pombe RE007 Vpr strain, BacTiter-Glo ATP luminescence, 24 h; 360,000 compounds, 0.21% hits; active means well fitted falling curve with a large enough effect; inconclusive means small, poorly fitted or top-dose-only effect; inactive means no such curve, though single readings can be large or run the other way; further: nearly all actives have a fitted effect of over 50% in size
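Fission yeast RE007 carrying one integrated HIV-1 vpr copy, seeded at OD 0.01 in PMG+AL medium with 23 nL pinned compound. Grown 24 h at 30 degrees; viability read by BacTiter-Glo luminescence after 5 min.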
FBPA Giardia inh: inhibitors of Giardia lamblia fructose-1,6-bisphosphate aldolase; A8B2U2; purified Giardia FBPA; Potency, µM (top dose mostly 59.6 µM), without a hit: at the highest dose activity, negative = inhibition, most hits filed as inhibitors; 290,000 compounds, 0.71% hits; AID 2451; further: nearly all actives have a fitted effect of over 55% in size
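Giardia FBPA (40 nM reagent) was preincubated 10 min at RT with compound (up to 57.5 uM final), then substrate plus GAPDH/TPI/NAD/arsenate coupling system with diaphorase/resazurin was added; resorufin fluorescence (525/598 nm) was read after 20 min.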
Sm TGR inh: S. mansoni TGR enzyme inhibition | Q962Y6 | purified TGR, DTNB reduction, TNB absorbance 405 nm | Potency, µM (doses to about 114 µM), for the others: top-dose activity change, negative = inhibition, usual class: inhibitors | 360,000 compounds, 3% hits | AID 485364; further: nearly all actives have a fitted effect of over 60% in size
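First, TGR (20 nM dispensed) and NADPH were mixed with compound. Second, a 15 min room-temperature incubation followed. Third, further NADPH and then DTNB were added to start the reaction. Finally, TNB absorbance was monitored kinetically.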
* = called active by the depositor; ? = inconclusive; . = no result given. Unless noted, the call rests on the fitted dose curve; in most records, active means well fitted curve in the direction sought with a large enough effect; inconclusive means small, poorly fitted or top-dose-only effect, or another doubt; inactive means no such curve, though single readings can be large; an effect the other way counts as inactive or inconclusive. Unless noted, on the % scale 0 is the no-effect control and ±100 the full control effect; potency means the concentration at half of the fitted maximal effect.

SMILES	AmpC detergent	AmpC no deterg	RE007 growth inh	FBPA Giardia inh	Sm TGR inh
CC(C)OC(=O)c1cn(-c2ccccc2)nc1-c1ccco1	1%	-20%	45%	-7%	5µM*
CC(C)n1c(CCC(=O)O)ccc1-c1ccccc1	?	-23%	-11%	11%	18µM*
O=C1NC(=O)C(=Cc2ccc(N3CCN(C(=O)c4ccccc4)CC3)c([N+](=O)[O-])c2)C(=O)N1	-6%	-19%	-3%	-8%	11µM*
CCc1cc2c(=O)c(-c3nc4ccccc4n3C)c(COCC(=O)O)oc2cc1O	2%	-31%	7%	-8%	12%
O=C(CCn1cnc2onc(-c3ccc(F)cc3)c2c1=O)N1CCN(c2cccc(Cl)c2)CC1	25%	.	.	.	-1%
Cc1ccc(/C=c2\s/c(=C(/C#N)C(=O)N3CCCC3)n(Cc3ccco3)c2=O)s1	0%	-33%	1%	-11%	5µM*
COc1ccc(C(=O)c2cn(Cc3ccccc3)c3ccccc3c2=O)cc1OC	?	.	.	.	11%
CCOC(=O)C1CCN(C(=O)COC(=O)COc2ccccc2OC)CC1	?	34%	20%	4%	3%
O=C(COC(=O)c1ccc(NS(=O)(=O)c2cccs2)cc1)Nc1nc2c(F)c(F)c(F)cc2s1	-4%	20µM*	-6%	0%	-6%
COc1ccc(C(=O)NCCNc2nc3cc(C)cc(C)c3cc2C#N)c(OC)c1	.	.	0%	.	.
Cc1cc(F)ccc1NC(=O)c1csc2c1CCC(C)C2 (centres undefined)	-2%	.	.	.	-1%
O=C(/C=C/c1ccco1)N1CCN(C/C=C/c2ccccc2)CC1	-10%	73%	15%	0%	40µM*
COc1ccccc1Oc1ccc(N/C=C/C(=O)C(C)(C)C)cc1	?	-22%	-13%	-4%	.
O=C(CCN1C(=O)C2CC=C(Cl)CC2C1=O)NCc1ccco1 (centres undefined)	-12%	-8%	-3%	-7%	?
OCCN(CCO)c1ccc(C(c2ccccc2Cl)c2ccc(N(CCO)CCO)cc2Cl)c(Cl)c1	-8%	194%	22%	-14%	-2%
Cc1ccc(C(=O)N[C@@H](C)CN2C3=NC[C@H](C)N3C[C@H]2Cc2ccc(O)cc2)cc1Br	5%	-16%	.	1%	50µM*
Cc1cccc(C)c1Nc1c(-c2ccsc2)nc2ncccn12	-13%	-13%	-19%	-2%	-12%
Fc1ccc(-c2cc(C(F)(F)F)nc(-n3cc(Cl)cn3)n2)cc1	?	-32%	-7%	-4%	-2%
Cc1ccc(CNC(=O)CCC2CCCN(C(=O)c3ccc4c(c3)OCO4)C2)o1 (centres undefined)	6%	13%	2%	1%	14µM*
CN(C)S(=O)(=O)c1ccc(Cl)c(NC(=O)CSc2nc3c(cc2C#N)C(=O)CCC3)c1	?	-9%	4%	0%	-19%
O=S(=O)(Nc1ccc(O)c(CN2CCCCC2)c1)c1ccccc1	?	75%	-22%	1%	-6%
Cc1cc(NC(=O)c2cc3ccccc3oc2=O)no1	-15%	-5%	-8%	0%	-17%
NC(=O)c1c(NC(=O)CN2CCOCC2)sc2c1CCC2	-14%	6%	-12%	-7%	35µM*
C/C=C\C=C\C(=O)N1CC2(CC(c3cccc(NC(=O)COc4ccc(Cl)cc4)c3)=NO2)C[C@H]1C(N)=O (some centres undefined)	-4%	164%	9%	-11%	7.1µM*
Cc1ccccc1S(=O)(=O)N1C[C@H]2CON(C)[C@H]2C[C@H]1c1cccc(-c2ccc(C#N)cc2)c1	.	.	-13%	.	.
SMILES	AmpC detergent	AmpC no deterg	RE007 growth inh	FBPA Giardia inh	Sm TGR inh
CCCC(O)(CCC)C(=O)NN(C(=O)CCl)c1ccccc1	-15%	-11%	-3%	2%	11µM*
Cc1cccc(-c2nc(=S)c3c(n2Cc2ccco2)CCCC3)c1	?	-13%	11%	-15%	20µM*
C=CCNC(=O)Nc1ccc(Br)cc1Cl	-7%	-14%	1%	3%	7%
CS(=O)(=O)c1ccc2nc(NC(=O)Nc3cccc(Cl)c3)sc2c1	?	13µM*	5%	-3%	-12%
C/C(=N\Nc1cccc2ccccc12)c1c(O)n(Cc2ccccc2)c(=O)[nH]c1=O	-14%	-38%	.	?	13µM*
CCc1nc2c(sc3nc4c(cc32)COC(C)(C)C4)c(=O)n1Cc1ccco1	-2%	-1%	-20%	-30%	?
CCn1c(COc2cccc3cccnc23)nnc1SC(F)F	-5%	2%	8%	0%	5%
O=C(CCCN1C(=O)/C(=C/c2cccs2)SC1=S)Nc1ccc(O)c(C(=O)O)c1	9%	-22%	.	?	3%
Cc1c(/C(O)=C2/C(=O)C(=O)N(CCN3CCOCC3)C2c2cccs2)cnn1-c1ccccc1 (centres undefined)	0%	0%	6%	11%	35µM*
O=C(COC(=O)c1cc(-c2ccc(Cl)s2)nc2ccccc12)NCc1ccco1	-2%	128%	0%	-9%	7.9µM*
Cc1cc(C)c(C)c(S(=O)(=O)N2CCN(C(=S)NCC3CCCO3)CC2)c1C (centres undefined)	-15%	141%	12%	-3%	-3%
CN1Cc2sc(NC(=S)NC(=O)c3ccccc3)c(C#N)c2CC1(C)C	3%	-2%	-10%	-23%	32µM*
CC(=N)C1=C(O)CC(C)(C)CC1=O	3%	-9%	3%	-2%	-24%
CCCN1CCN(CC(=O)Nc2nc3ccccc3s2)CC1	2%	-6%	2%	?	?
CCOC(=O)C1(CCOC)CCN(Cc2ccccc2-c2ccco2)CC1	1%	0%	-7%	-11%	35µM*
Cc1nnc(SCC(=O)N2CCCCC2)n1CC1CCCO1 (centres undefined)	?	-15%	-5%	1%	0%
O=C(CCS(=O)(=O)c1cccc2nonc12)NC1CCCCCC1	-6%	-20%	5%	2%	45µM*
Cc1nc([N+](=O)[O-])c(Br)n1CC(=O)c1ccccc1	4%	-10%	1%	5%	4µM*
Cc1cccc(CS(=O)(=O)Cc2ccc(C(=O)N3CCC4(CC3)OCCO4)o2)c1	2%	26%	1%	-3%	?
C/C(=N/Nc1ccc(C(=O)O)cc1)c1ccc(O)c(O)c1O	-6%	-7%	8%	7.1µM*	-22%
O=C(Nc1c(C(=O)N2CCN(c3ccccc3F)CC2)oc2ccccc12)c1ccccc1F	20%	.	.	.	6%

Bioassay records as filed in PubChem BioAssay.
